From ChEMBL document CHEMBL4513216, “Probing the Open Global Health Chemical Diversity Library for Multistage-Active Starting Points for Next-Generation Antimalarials” (ACS Infect Dis, 2020)
Screen size: about 69,000 compounds; about 8,600 (12%) showed an effect of 50% or more. What follows is part of a selection rich in strong results, with near analogues and random picks from the rest.

Tested on: Plasmodium berghei
Assay: Screen against P. berghei liver stage (PbLuc), transformed with Luciferase, at 10uM
Assay type: functional, HepG2
Conditions: tested at 10 uM

Compound	INHIBITION [%]
CN1CCCCC12Cc1ccccc1CN(C(=O)c1ccccc1)C2 (centres undefined)	10.1
Cc1cc(C)n(-c2ccc(CNCc3ccc(F)cc3F)cn2)n1	37.55
CCNc1cc2c(nn1)CCN(C(=O)c1cc(C)no1)C2	40
O=C(CCn1ccc2ccccc21)Nc1ccnn1CC1CCOC1 (centres undefined)	10.1
Cc1ncc(C(=O)N2CCOC(C(=O)N3CCCCCC3)C2)c(C)n1 (centres undefined)	35.1
Cc1ccc2c(n1)N(C)CCN(Cc1ccco1)C2	3.88
CS(=O)(=O)NCC1CCCN(C(=O)COCC2CC2)C1 (centres undefined)	48.1
CC(=O)NCC1CCC2(CCN(c3ncnc4oc(C)nc34)CC2)O1 (centres undefined)	34.9
Cc1ccc(NC(=O)NCC2(N3CCOCC3)CCSC2)c(C)c1 (centres undefined)	74.2
CCn1c(C2CCN(C(=O)c3cc(Cl)no3)CC2)nn(C)c1=O	-34.7
Cc1ccccc1CNC(=O)Cn1ncc2c1c(C)nn2C	21.7
Cc1cc(S(=O)(=O)N2CCC(S(C)(=O)=O)C2)ccc1F (centres undefined)	6.09
CN(C)CC1CSCCCN1C(=O)c1ccc(-n2cccc2)cc1 (centres undefined)	35.8
Cc1nc(CN2CCCC(N(C)CCc3cccs3)C2)no1 (centres undefined)	3.47
O=C(NCCCN1CCOCC1)c1ccn(COc2ccc(F)cc2)n1	-41.2
O=C(CN(C1=NCCCCC1)c1ccc(Cl)cc1)c1ccccc1	59.8
Cc1nc(C)c(CN2CCC(N(C)Cc3nnc(C4CC4)o3)C2)s1 (centres undefined)	-21.9
CN(Cc1noc(C(C)(C)C)n1)Cc1ccccc1N1CCCCC1	90.4
NC(=O)CSc1ccccc1NC(=O)C1CCCC1	-53.6
O=C(O)CN(C(=O)c1ccccc1)[C@H]1C[C@H]2CCOC[C@H]2C1	-6.53
O=C(NC[C@H]1C[C@@H]2CCN1C[C@@H]2CN1CCOCC1)Nc1ccsc1	41.1
CCN(c1ccc(C(=O)NCc2cc[nH]n2)cc1)C(C)C	82.6
O=c1c(=CS(=O)(=O)Nc2ccccc2)[nH]c(=O)n2cccc12	-63.5
Cn1cc(N2CCCC(SCc3ccco3)C2=O)cn1 (centres undefined)	9.79
Cc1cccc2c1cnn2CCCNC(=O)CCCC(=O)O	60.1
Cc1nccc(CN2CC[C@@]3(CCCN3Cc3ccccc3)[C@@H](O)C2)n1	39.7
COc1cccc2c(=O)n(Cc3ccnc(C)c3)cnc12	17.5

Compound	INHIBITION [%]
O=C(c1ccc(F)c(F)c1)N1CCC(Cn2cc(CO)nn2)CC1	33.4
O=C(O)c1ccccc1-n1cnc(CN2CCCCCC2)c1	14.6
Cc1cccnc1CN1CCN(C(=O)[C@@]23CNC[C@@H]2CN(C)C3)CC1	41.5
c1ncn(CC2CCCCN2Cc2csc(-c3ccsc3)n2)n1 (centres undefined)	-58.7
O=C(NCCc1ccc(Cl)s1)NCc1nnc2n1CCC2	53.8
CC(C)c1ccc(C(=O)O)cc1S(=O)(=O)Nc1ccc(=O)n(C)c1	-3.87
CC(C)N(Cc1ccc(C(=O)O)o1)C(C)C	69.6
CN(C)C(=O)CNC(=O)c1ccc2ccc(N(C)CC3CC3)n2c1	26
c1csc(CCNc2nc(-c3ccncc3)nc3c2CCNCC3)c1	31.6
CNC(=O)c1cn2cc(-c3ccccc3Cl)n(CC=C(C)C)c(=O)c2n1	61.9
CC[C@@]1(O)CCN(Cc2cc(C3CCCCC3)no2)C[C@H]1O	56.6
CN(C)c1cccc(CNCc2ccc(N3CCOCC3)cc2)c1	34.1
O=C(C[C@@H]1COC[C@H]2CN(Cc3ccccn3)C[C@@H]12)N1CCOCC1	33
COc1cccc(CN(C)C(C)C(=O)Nc2nc(C)c(C)s2)c1 (centres undefined)	39.3
N#Cc1ccnc(N2CCN(C(=O)NC3CCS(=O)(=O)C3)CC2)c1 (centres undefined)	-19.9
O=C(c1cc(F)ccc1O)N1CCN(C(=O)C2CCC2)CC1	6.11
Cc1nc(-c2cn(CCN)nn2)n(-c2ccc(C(F)(F)F)cc2)n1	76.8
Cc1cc(C(=O)NCC(C)C)nn1C	37.9
CCn1cc(C(=O)N2CCCC3(CCC(=O)N(CCC(C)C)C3)C2)cn1 (centres undefined)	-47.8
COCC(=O)N1CCCN(Cc2c(C)nc3ccc(Cl)cn23)CC1	73.6
NC(=O)c1cccc(OCC(=O)N2CCCC(n3ccnc3)C2)c1 (centres undefined)	36.1
CCCOc1ccc(CNCCn2cccn2)cc1	30.5
CO[C@H]1CCN(Cc2cccc(C)n2)[C@@H]2CN(Cc3cccnc3)C[C@H]12	30.1
CN(C)CCOCC1CN(C(=O)N2CCCC2)Cc2ccnn2C1 (centres undefined)	46.6
Cc1nnc(N2C[C@H]3OCC[C@H]3[C@H](C(=O)NCC3CC3)C2)s1	66.9
O=C(c1ccccc1)N1CCC[C@]2(C[C@@H](OCc3ccccn3)CO2)C1	49.7
COCCN(Cc1sccc1C)c1nc(C)nc2sccc12	14.6

Compound	INHIBITION [%]
CCOCCN1CCCC1CS(N)(=O)=O (centres undefined)	61.5
Cc1cnn(CC2CCCCN2Cc2cnc(C)s2)c1 (centres undefined)	-7.05
O=C1CN(C(=O)CC2c3ccccc3CCc3ccccc32)CCN1	42.1
CCN(Cc1cscn1)CC1(C)Cc2c(N)nc(N)nc2O1 (centres undefined)	33.85
O=C(c1sccc1C1CC1)N1CCCN(c2cccnn2)CC1	15.7
Cc1nnc(N2C[C@H](C(=O)NCC3CC3)[C@@H]3CCO[C@@H]3C2)s1	-19.7
COCCN1C[C@@H]2CC[C@H]1CN(CC(=O)Nc1ccn(C)n1)C2	21.2
CCN1CCC2(CC1)C(=O)N(c1ccc(C)nc1)CCN2CC(C)C	36.4
Cc1ncsc1C(=O)N1CCN(Cc2cscn2)CC1	16
CN(C)[C@@H]1CN(Cc2cccnc2)C[C@H]1c1cn(C)c2ccccc12	23.69
CCS(=O)(=O)CC(=O)Nc1ccccc1N1CCc2ccccc21	63.3
c1coc(CN2Cc3ccnn3CC(COCC3CC3)C2)c1 (centres undefined)	-47
Cc1ccc(-c2nn(-c3cccc(F)c3)cc2CN(C)CCO)o1	65.7
O=C(Nc1ccc2c(c1)OCO2)N1CCN(CCn2ccnc2)CC1	6.99
C=C(C)COc1ccccc1CNCCc1cc(O)nc(C)n1	7.65
CN(C)c1ncccc1CN1CCOC(C(=O)Nc2ccccc2)C1 (centres undefined)	37.6
O=C1C[C@@H]2CC[C@H](CN1)N2c1cc(-c2ccccc2F)nc2ccnn12	-7.53
Nc1c(Cl)cnn1C1CCN(Cc2ccccc2)C1 (centres undefined)	37.7
CN1CCN(Cc2cccc(NCc3ncc[nH]3)c2)CC1	-13.9
CN1CCC(N(C)CCC(=O)N2CCC(OCc3ccccc3)CC2)C1 (centres undefined)	23.8
Cc1nc(-c2cc(Cl)c3c(c2)CC(CN)O3)c[nH]1 (centres undefined)	24.4
CC(C)NC(=O)Nc1nc2c(s1)CN(C(=O)NCc1cccs1)CC2	46.4
CCCC(=O)NCCc1nc(N(C)C)ncc1-c1ccncc1	1.2
CN(C)C(=O)NCc1ncn2c1CN(Cc1cccs1)CCC2	52.3
CCS(=O)(=O)N1CCC2(CC(=O)N(c3cnn(C)c3)C2)C1 (centres undefined)	-13.7
